Our source for the activation values is PubChem BioAssay AID652039 (The Scripps Research Institute Molecular Screening Center, 2013).

Out of some 370,000 compounds screened, about 3,300 (0.89%) were called active. Shown is part of a subset that was picked to be rich in actives. A number with no mark means an inactive call.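 How the source made its calls: active means activation above the mean of all tested compounds plus 3 SD, computed per campaign excluding outliers beyond control limits (cut at about 13% in these data); inactive means the rest.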

Kallikrein-7 (Homo sapiens), sequence (P49862 whole entry, looked up): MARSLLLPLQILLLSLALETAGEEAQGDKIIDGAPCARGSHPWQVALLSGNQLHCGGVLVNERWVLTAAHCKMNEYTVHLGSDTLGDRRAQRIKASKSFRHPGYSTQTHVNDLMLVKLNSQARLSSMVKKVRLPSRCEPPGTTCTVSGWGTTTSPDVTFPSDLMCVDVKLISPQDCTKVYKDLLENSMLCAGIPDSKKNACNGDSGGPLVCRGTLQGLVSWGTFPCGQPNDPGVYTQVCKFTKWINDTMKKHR

This test addresses Kallikrein-7 (Homo sapiens) (UniProt P49862). Kind of test: activation of human kallikrein-7 proenzyme – biochemical, fluorescence intensity, primary screen (AID 652039). To be noted: purified proKLK7, EDANS-DABCYL substrate fluorescence; at 7 µM; hits give high values.
Regarding `CCOc1ccc(-c2cc(C)[n+](CCN(CC)CC)c(-c3ccc(OCC)cc3)c2)cc1`, the activation is 44.7% (active). For `Cc1ccccc1CCC[C@@H](CC1CCCCC1)CN(C)C(=O)Oc1ccccc1` the value was 0.38%.

With `COc1ccc2c(c1)[C@@]13CCCCC1[C@@H](C2)NCC3` (stereo not given in full), the activation is 0.08%. Under `COc1ccc(-c2nn(CCC#N)cc2C(=O)O)cc1` stands -0.57%; under `CS(=O)(=O)N1CCC2CCNC2C1` (stereo not given), -0.49%. Under `COc1cccc(-c2nc3ccc(N4CCN(C)CC4)cc3[nH]2)c1` stands 68.7% (active); under `CCC(C)NC1(c2ccccc2)CCCCC1` (stereo not given), 0.13%; under `O=C(OCCN1CCOCC1)C1(c2ccccc2)CCCC1`, 0.22%. For `Brc1ccc2c(c1)CNCc1cnnn1-2` the value was 0.31%.

In the case of `Cc1cc(OCc2cc(C(=O)O)oc2C)c2c3c(c(=O)oc2c1)CCCC3`, the activation was 9.69%. For `COc1ccc(C(=O)CC2C(=O)N(C)C(=O)N(C)C2=O)cc1` the value was -0.07%; for `CCOC(=O)c1c(N)n(CCN2CCOCC2)c2nc3ccccc3nc12`, 27.2% (active); for `COP(=O)(Sc1ccccc1)C(Cc1ccccc1)NC(=O)OCc1ccccc1` (stereo not given), 0.08%. Turning to `O=S(=O)(c1ccccc1)N1CCC2CCNC2C1` (stereo not given), the activation is -0.08%. For the compound `COc1ccccc1C1=NCc2nnc(CSC)n2-c2ccc(Cl)cc21`, the activation was -0.06%.

In the case of `COc1cc(OC)cc(C(=O)NCCN2CCC3(CC2)C(=O)NCN3c2ccccc2)c1`, the activation is 0.06%. Turning to `C[C@H]1CN([C@@H](C)CO)C(=O)CCCn2nncc2CO[C@H]1CN(C)C(=O)Oc1ccccc1`, the activation was -0.02%. Under `COC(=O)COc1cc(C)cc2oc(=O)c3c(c12)CCCC3` stands 14.7% (active); under `COc1cc(Cn2c(N)c(C(=O)NCc3ccco3)c3nc4ccccc4nc32)cc(OC)c1OC`, -1.84%; under `Cc1cc(N2CCNC[C@@H]2C)ccc1N1CC[C@H](O)C1`, 1.32%. For `Clc1ccc([C@@H]2CC3CCC2N3)cn1` (stereo not given in full) the value was 0.62%; for `c1ccc2sc(C3CCCNC3)nc2c1` (stereo not given), 0.61%. With `Cc1nc2ccc(N3CCN(C)CC3)cc2nc1C`, the activation was 83.6% (active). Under `c1ccc(CCN2CCC3(CC2)OCCO3)cc1` stands 0.24%; under `CCN(CC)C(=O)[C@@H]1C=C2c3cccc4[nH]c(Br)c(c34)C[C@H]2N(C)C1`, -1.09%.
